Assay outcomes as filed in PubChem.
Rows were chosen to be rich in hits. Some 7% of all compounds tested hit in one or more screens of this group.
Integrin act MD = qHTS for Activators of Integrin-Mediated Alleviation for Muscular Dystrophy; alpha7betagal myoblasts, beta-gal FDG fluorescence, 48 h; Potency, µM (highest dose often 38.3 µM), without a hit: at the top dose activation, usual class: activators; 350,000 compounds, 0.064% hits; AID 624291, 2012;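 note: potency is the fitted concentration of half-maximal effect; 100% = response of the positive control SU9516; nearly all actives have a fitted effect of over 60% in size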
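alpha7betagal+/- myoblasts (passage 13, 250/well) treated 48 h at 37C with compounds at 1:260 dilution of DMSO stock. Lysed, then beta-galactosidase activity read as FDG fluorescence (ex 480/em 540) after 30 min, with pre-read for autofluorescence.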
IL1B secr inh = qHTS for Inhibitors of Inflammasome Signaling: IL-1-beta AlphaLISA Primary Screen; THP-1 LPS/ATP IL-1B secretion, AlphaLISA, 16 h; hits give low values; activity change, % at 57.5 µM; 360,000 compounds, 4.7% hits; AID 743279, 2014; in the data active = activity change below about -50%; inconclusive = mostly about -30% to -49%; note: % is set by controls: 0 for no effect and ±100 for the full control effect
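THP-1 cells pretreated 1 hr with compounds (up to 57.5 uM final), then stimulated with LPS (250 ng/mL final) plus ATP (1.25 mM final); secreted IL-1B measured by AlphaLISA after 16 hr, decreased signal indicating inhibition.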
DRD3 agonist = qHTS of D3 Dopamine Receptor Agonist: qHTS; D(3) dopamine receptor (Homo sapiens), P35462; D3R DiscoveRx beta-arrestin cells, luminescence, 90 min; max activation, %; 410,000 compounds, 0.58% hits; AID 652048, 2013; in the data active = max activation above about 30%; note: 0% is about no effect
Target sequence (P35462 whole entry, looked up): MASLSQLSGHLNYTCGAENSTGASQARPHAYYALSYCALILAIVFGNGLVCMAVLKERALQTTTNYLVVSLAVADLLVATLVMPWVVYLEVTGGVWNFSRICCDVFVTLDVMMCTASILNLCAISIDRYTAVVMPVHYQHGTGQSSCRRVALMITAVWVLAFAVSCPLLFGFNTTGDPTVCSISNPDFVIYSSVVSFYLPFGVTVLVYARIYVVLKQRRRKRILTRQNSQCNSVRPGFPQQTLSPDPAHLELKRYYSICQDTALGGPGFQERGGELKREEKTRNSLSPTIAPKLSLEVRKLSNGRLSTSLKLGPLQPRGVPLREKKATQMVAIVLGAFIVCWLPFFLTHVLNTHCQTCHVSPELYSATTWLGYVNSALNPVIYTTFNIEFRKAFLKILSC
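Agonist mode: compounds and dopamine controls were applied to plated cells for 90 min at 37 degrees C after an overnight attachment at 1500 cells/well. Luminescent read-out followed 30 - 60 minutes at room temperature with DiscoveRx detection reagent.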
S2 tox = Viability Counterscreen for Primary qHTS for Inhibitors of ATXN expression; S2 cells (HEK-293 line with an ATXN2-luciferase reporter) viability, CellTiter-Fluor protease fluorescence, 24 h; Potency, µM (highest dose often 56.7 µM), most hits filed as cytotoxic; 400,000 compounds, 0.49% hits; note: potency is the fitted concentration of half-maximal effect; nearly all actives have a fitted effect of over 40% in size
DRD3 antagonist = qHTS of D3 Dopamine Receptor Antagonist: qHTS; D(3) dopamine receptor (Homo sapiens), P35462; D3R cells, DiscoveRx beta-arrestin luminescence, antagonist mode; hits give low values; max response, negative = inhibition, %; 360,000 compounds, 2.5% hits; AID 652054, 2013; in the data active = max response below about -50%; inconclusive = no clear call, values can overlap the other calls; note: % is set by controls: 0 for no effect and ±100 for the full control effect
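Cells plated overnight at 1500 cells/well, then exposed to library compounds with dopamine controls for 90 minutes at 37 degrees C. DiscoveRx reagent added for 30–60 minutes at room temperature; luminescence read, quantitative HTS format.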
ATXN2 expr inh = Primary qHTS for Inhibitors of ATXN expression; HEK-293 ATXN2-luciferase reporter, luminescence, 24 h; Potency, µM (top dose mostly 57 µM), for the others: top-dose activity change, negative = inhibition, most hits filed as inhibitors; 360,000 compounds, 0.72% hits; AID 1745845, 2022; note: potency is the fitted concentration of half-maximal effect; % is set by controls: 0 for no effect and ±100 for the full control effect; nearly all actives have a fitted effect of over 55% in size
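ATXN2-luciferase reporter cells (luciferase flanked by upstream and downstream ATXN2 gene portions) were treated 24 h at 37 °C with compounds at up to 57 uM. SteadyGlo luminescence gave expression; GF-AFC fluorescence gave viability.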
Numbers without * were called inactive; ! = a repeat was not active; [ ] = remark or other dose. Unless noted, calls come from the whole dose curve; as a rule, active = well fitted curve in the direction sought with a large enough effect; inconclusive = small, poorly fitted or top-dose-only effect, or another doubt; inactive = no such curve, though single readings can be large; an effect the other way counts as inactive or inconclusive.

Results for COc1cc(/C=N/Nc2ccccn2)cc(OC)c1O ?
Integrin act MD: -32%; IL1B secr inh: -100*; DRD3 agonist: 2; DRD3 antagonist: -5; ATXN2 expr inh: 15%[11.3 µM]

What do the screens show for `Cc1ccc(-n2c(=O)c3c4c(sc3n(CC(=O)Nc3cccc(Cl)c3)c2=O)CCCCC4)cc1C`?
DRD3 agonist: 3; S2 tox: inactive; ATXN2 expr inh: 1%

How did COC(=O)c1cccc(NC(=O)CSc2nc(=O)cc(N)n2-c2ccccc2)c1 do in these assays?
Integrin act MD: 4%; IL1B secr inh: -3; DRD3 agonist: -2; S2 tox: inactive; DRD3 antagonist: -51*; ATXN2 expr inh: -4%

How did COc1cc(Cl)ccc1OC1(C)CCN(Cc2ccccc2OC(F)F)C1 (centres undefined) do in these assays?
IL1B secr inh: -5; DRD3 agonist: -18; S2 tox: inactive; DRD3 antagonist: inconclusive; ATXN2 expr inh: -21%

What do the screens show for `CCOC(=O)[C@H]1[C@H]2COc3ccc(OC)cc3[C@@H]2N2C(=O)c3cc(OC)ccc3NC(=O)[C@@]12C`?
Integrin act MD: -6%; IL1B secr inh: -18; DRD3 agonist: 5; S2 tox: inactive; DRD3 antagonist: 0; ATXN2 expr inh: 0%

Results for CCOC(=O)C(=CNc1cccnc1Oc1ccc(C)c2c1CCC2)C(=O)OCC ?
Integrin act MD: -23%; IL1B secr inh: -15; DRD3 agonist: 37*; S2 tox: inactive; DRD3 antagonist: 67; ATXN2 expr inh: -22%

Results for CC(C)C[C@@H](CNCC(=O)[C@H](CC(C)C)NC(=O)c1[nH]cnc1C(=O)N[C@H](CN)CC(C)C)NC(=O)c1nc[nH]c1C(=O)N[C@@H](CC(=O)O)C(=O)O ?
Integrin act MD: -24%; IL1B secr inh: -10; DRD3 agonist: -23; S2 tox: inactive; DRD3 antagonist: 0; ATXN2 expr inh: 4%

Results for O=C(NCCC(=O)N1CCN(c2ccccn2)CC1)c1ccc([N+](=O)[O-])cc1 ?
Integrin act MD: -35%; IL1B secr inh: 19; DRD3 agonist: 3; S2 tox: inactive; DRD3 antagonist: -4; ATXN2 expr inh: 12%

Results for CCC1Nc2ncnc(N3CCN(c4ccccc4)CC3)c2N(Cc2ccc(OC)cc2)C1=O (centres undefined) ?
Integrin act MD: -37%; IL1B secr inh: -15; DRD3 agonist: -56; S2 tox: inactive; DRD3 antagonist: -149*; ATXN2 expr inh: 5%

What do the screens show for `CCc1ccc(NC(=O)c2ccc3c(=O)n4c(nc3c2)CCCCC4)cc1`?
Integrin act MD: -15%; IL1B secr inh: -5; DRD3 agonist: 3; S2 tox: inconclusive; DRD3 antagonist: -6; ATXN2 expr inh: inconclusive

Results for C[C@H]1CN([C@@H](C)CO)C(=O)Cc2cc(NS(C)(=O)=O)ccc2O[C@@H]1CN(C)Cc1ccc(Cl)c(Cl)c1 ?
Integrin act MD: -18%; IL1B secr inh: inconclusive; DRD3 agonist: 1; S2 tox: inconclusive; DRD3 antagonist: 24; ATXN2 expr inh: -37%

How did COC(=O)C1=C(C)NC(=O)/C1=C\c1cc(C)n(-c2cc(C)cc(C)c2)c1C do in these assays?
Integrin act MD: 24%; IL1B secr inh: -60*; DRD3 agonist: 9; S2 tox: inactive; DRD3 antagonist: -7; ATXN2 expr inh: -5%

What do the screens show for `COc1ccc(N2CC(NC(=O)NCCC(C)C)CC2=O)cc1` (centres undefined)?
Integrin act MD: 12%; IL1B secr inh: -65*; DRD3 agonist: 2; S2 tox: inactive; DRD3 antagonist: 10; ATXN2 expr inh: -3%

Results for CCNC(=O)C1(C)CCCN(Cc2ccc(-c3ccccc3)o2)C1 (centres undefined) ?
IL1B secr inh: -25; DRD3 agonist: -18; S2 tox: inactive; DRD3 antagonist: inconclusive; ATXN2 expr inh: -27%

How did COc1ccc(-c2c[n+](CC(=O)OC3CC(C)CCC3C(C)C)c3n2CCC3)cc1 (centres undefined) do in these assays?
Integrin act MD: -59%; IL1B secr inh: -74*; DRD3 agonist: -25; S2 tox: inconclusive; DRD3 antagonist: -12; ATXN2 expr inh: inconclusive

How did c1csc(Cc2nn3c(-c4n[nH]c5c4CCC5)nnc3s2)c1 do in these assays?
Integrin act MD: 0%; IL1B secr inh: -1; DRD3 agonist: 0; S2 tox: inactive; DRD3 antagonist: -61*; ATXN2 expr inh: 11%

What do the screens show for `O=C(NCCO)c1cc2c([nH]c3ccccc32)c(-c2ccc(F)cc2)n1`?
Integrin act MD: 33%; IL1B secr inh: -93*; DRD3 agonist: 1; S2 tox: inactive; DRD3 antagonist: 3; ATXN2 expr inh: -20%

What do the screens show for `CC(C)n1c(C=C[C@H](O)C[C@H](O)CC(=O)O)c(-c2ccc(F)cc2)c2ccccc21`?
ATXN2 expr inh: 28%

Results for O=C(OCc1nnc(-c2ccccc2)o1)c1cc(S(=O)(=O)N2CCOCC2)c(Cl)cc1Cl ?
Integrin act MD: -54%; IL1B secr inh: -101*; DRD3 agonist: 1; S2 tox: inactive; DRD3 antagonist: -55*; ATXN2 expr inh: -14%

What do the screens show for `CCCCc1ccc(NC(=O)CN(C)CC(=O)Nc2ccccc2Cl)cc1`?
Integrin act MD: -54%; IL1B secr inh: -74*; DRD3 agonist: 3; S2 tox: inactive; DRD3 antagonist: -3; ATXN2 expr inh: -10%

Results for CC(C)(C)C1C/C(=C/c2ccccn2)C(=O)/C(=C/c2ccccn2)C1 (centres undefined) ?
Integrin act MD: inconclusive; IL1B secr inh: -93*; DRD3 agonist: -9; S2 tox: 1.8µM*; DRD3 antagonist: -53*; ATXN2 expr inh: 1.4µM*

How did CCCn1c(=N)n(CC(=O)c2ccc(OCC(=O)OC)cc2)c2ccccc21 do in these assays?
Integrin act MD: -31%; IL1B secr inh: -4; DRD3 agonist: 4; S2 tox: inactive; DRD3 antagonist: 27

How did COc1cccc2c(=S)c(CCC(C)=O)c(C)[nH]c12 do in these assays?
Integrin act MD: -14%; IL1B secr inh: 5; DRD3 agonist: 2; S2 tox: inactive; DRD3 antagonist: -10; ATXN2 expr inh: 23%

What do the screens show for `CCN(CC)CCNC(=O)c1cc2c(=O)n(CC)c3ccccc3c2s1`?
Integrin act MD: 10%; IL1B secr inh: -56*; DRD3 agonist: -11; S2 tox: inactive; DRD3 antagonist: 1; ATXN2 expr inh: -18%

What do the screens show for `Cn1c(CSCc2ccccc2)nnc1SCC(=O)Nc1ccc(C(=O)O)cc1`?
Integrin act MD: 31%; IL1B secr inh: 8; DRD3 agonist: -7; S2 tox: inactive; DRD3 antagonist: -14; ATXN2 expr inh: 8%[11.3 µM]
